Only some compounds are listed: those with a hit (about 19% of all), similar ones and a draw of the others.
KB-V1 cytotox: kills drug-selected multidrug resistant KB-V1 cells; KB-V1 MDR cells viability, CellTiter-Glo, 72 h; Potency, µM (doses to about 46.1 µM), actives largely listed as cytotoxic; hit rate 3.4% among 400,000; also: nearly all actives have a fitted effect of over 60% in size
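Drug-selected KB-V1 cells, grown in DMEM lacking phenol red with 10% FBS, receive compound titrations; after three days at 37 degrees C, surviving cell ATP is quantified by CellTiter-Glo luminescence and responses normalized and curve-fitted.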
HT1080NT lethal: kills 2HG-producing HT-1080-NT fibrosarcoma cells; HT-1080-NT fibrosarcoma viability, CellTiter-Glo ATP luminescence, 48 h; hit rate 1.6% among 360,000; Potency, µM (series often up to 46.1 µM), inactives show at the top dose activity, negative = less viability, usual class: cytotoxic;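 also: NT is the 2HG producing partner of a matched IDH1 knockdown line; 0% = DMSO-treated cells and -100% = media-only wells without cells; nearly all actives have a fitted effect of over 55% in size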
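750 cells/well, RPMI + 5% FBS; 2 h settle, compound pin-transfer, 48 h at 37 degrees C. CellTiter-Glo 10 min RT, luminescence. Normalized to DMSO and media-only wells.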
TDP1 cell noCPT: qHTS for Inhibitors of human tyrosyl-DNA phosphodiesterase 1 (TDP1): qHTS in cells in absence of CPT; DT40 Tdp1-/- hTDP1 cells, no CPT, ATP luminescence, 48 h; Potency, µM (series often up to 46.2 µM), without a hit: top-dose activity change, negative = growth inhibition, usual class: inhibitors; hit rate 15% among 420,000; also: nearly all actives have a fitted effect of over 55% in size
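Camptothecin absent (DMSO only). Human TDP1-complemented DT40 knockout cells, 400 cells/well, 37 °C for minimum 48 hr; ATP measured via CellTiter-Glo, 30 min dark incubation, luminescence.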
DT40 TDP1 CPT: DT40-hTDP1 cell growth loss with CPT; AID 686979; Potency, µM (highest dose often 46.2 µM), inactives show at the highest dose activity change, negative = growth inhibition, most hits filed as inhibitors; chicken DT40 Tdp1-/-;hTDP1 cells + 20 nM CPT, ATP luminescence, 48 h; hit rate 12% among 420,000; also: nearly all actives have a fitted effect of over 55% in size
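Chicken DT40 Tdp1-/- cells stably complemented with human TDP1 were seeded at 400 cells/well in medium containing 20 nM camptothecin, exposed to pin-transferred compounds, and grown at 37 °C for at least 48 hr. Viability was read as ATP luminescence.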
KB-3-1 tox: KB-3-1 parental cell cytotoxicity | KB-3-1 viability, CellTiter-Glo ATP luminescence, 72 h | Potency, µM (doses to about 46.1 µM), most hits filed as cytotoxic | hit rate 1.4% among 400,000; also: nearly all actives have a fitted effect of over 60% in size
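Viability of parental KB-3-1 cells, measured by CellTiter-Glo luminescence, followed a 72 h incubation at 37 °C with pinned compounds in phenol-red-free DMEM containing 10% FBS.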
HT1080 IDH1KD tx: HT-1080 IDH1 knockdown cell toxicity (counter line); Potency, µM (top dose mostly 46.1 µM), for inactives: at the highest dose activity, negative = toxicity, actives largely listed as cytotoxic; HT-1080 IDH1 knockdown viability, ATP luminescence, 48 h; hit rate 2% among 360,000; AID 686971;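 also: 0% = DMSO wells and -100% = cell-free medium wells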
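Cytotoxicity counter-line: IDH1KD HT-1080, 48 h, CellTiter-Glo. Curves classed by r2, magnitude and activity.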
Active calls of the source: *. Calls follow the shape of the dose curve; as a rule, active = well fitted curve in the direction sought with a large enough effect; inconclusive = small, poorly fitted or top-dose-only effect, or another doubt; inactive = no such curve, though single readings can be large; an effect the other way counts as inactive or inconclusive. Unless noted, % is scaled to controls: 0 for no effect and ±100 for the full control effect; potency is read from the fitted curve at half-maximal effect.

Screening Cc1ccc(S(=O)(=O)N2CCOC23CCN(C(=O)c2cc(Cl)ccc2Cl)CC3)cc1 returned KB-V1 cytotox inactive, HT1080NT lethal -29%, TDP1 cell noCPT inconclusive, DT40 TDP1 CPT inconclusive, KB-3-1 tox inconclusive and HT1080 IDH1KD tx -11%.
`CCc1cccc(N=c2c([N+](=O)[O-])nn(-c3ccc(Cl)cc3)n2O)c1` gave KB-V1 cytotox inconclusive, HT1080NT lethal -20%, TDP1 cell noCPT inconclusive, DT40 TDP1 CPT 21µM*, KB-3-1 tox inactive and HT1080 IDH1KD tx inconclusive.
O=C(CCC(=O)N(CC(=O)NC1CCCCC1)Cc1cccs1)Nc1ccccn1 was read as KB-V1 cytotox inactive, HT1080NT lethal 6%, TDP1 cell noCPT -1%, DT40 TDP1 CPT 9%, KB-3-1 tox inactive and HT1080 IDH1KD tx 0%.
Screening Cc1cccc(NC(=O)CN2CCN(C(=O)c3c(C)nn(Cc4ccccc4)c3C)CC2)c1C returned KB-V1 cytotox inactive, HT1080NT lethal 0%, TDP1 cell noCPT -23%, DT40 TDP1 CPT -24%, KB-3-1 tox inactive and HT1080 IDH1KD tx 8%.
C=CCNc1nc(C)c(CNc2c(C)cc(C)cc2C)nc1C#N was read as KB-V1 cytotox inactive, HT1080NT lethal 0%, TDP1 cell noCPT 1%, DT40 TDP1 CPT -3%, KB-3-1 tox inactive and HT1080 IDH1KD tx -9%.
Screening c1ccc2sc(N3CCOCC3)nc2c1 returned KB-V1 cytotox inactive, HT1080NT lethal -11%, TDP1 cell noCPT 2%, DT40 TDP1 CPT -9%, KB-3-1 tox inactive and HT1080 IDH1KD tx -4%.
For COc1ccc(/C=C/C(=O)N2CCC(c3nc4ccccc4o3)CC2)cc1OC the results were TDP1 cell noCPT 16µM* and DT40 TDP1 CPT inconclusive.
For CCc1nc2c(OCCc3cccc(OC)c3)cccn2c1N(C)C(=O)c1ccc(OC)cc1 the results were KB-V1 cytotox inconclusive, HT1080NT lethal 0%, TDP1 cell noCPT inconclusive, DT40 TDP1 CPT inconclusive, KB-3-1 tox inactive and HT1080 IDH1KD tx -5%.
`CC(Sc1nc(=O)cc(N)n1CCc1ccccc1)C(=O)Nc1ccc(Cl)cc1` (stereo not given) gave KB-V1 cytotox inactive, TDP1 cell noCPT inconclusive, DT40 TDP1 CPT inconclusive and KB-3-1 tox inactive.
`C=CC[C@H](CC(=O)OC(C)(C)C)C(=O)OC[C@@H]1CCCN1C(=O)[C@@H](CC=C)CC(=O)N[C@H](CO)Cc1ccccc1` gave KB-V1 cytotox inactive, HT1080NT lethal 3%, TDP1 cell noCPT inconclusive, DT40 TDP1 CPT 16µM*, KB-3-1 tox inactive and HT1080 IDH1KD tx 12%.
Screening CCC(NC(=O)c1cccc(Cn2cc([N+](=O)[O-])cn2)c1)c1ccc(C(C)C)cc1 (stereo not given) returned KB-V1 cytotox 7.3µM*, HT1080NT lethal -20%, TDP1 cell noCPT -20%, DT40 TDP1 CPT -19%, KB-3-1 tox inconclusive and HT1080 IDH1KD tx inconclusive.
`COc1cc(Cl)ccc1OC1(C)CCN(Cc2cccn2-c2nccs2)C1` (stereo not given) gave KB-V1 cytotox inactive, HT1080NT lethal inconclusive, TDP1 cell noCPT 21µM*, DT40 TDP1 CPT 12µM*, KB-3-1 tox inactive and HT1080 IDH1KD tx inconclusive.
For COc1ccc(C)cc1NC(=O)c1sc2nc(-c3ccc(F)cc3)cn2c1C the results were TDP1 cell noCPT -10% and DT40 TDP1 CPT 0%.
For Cc1ccc(-n2nc(C)c(C(=O)N3CCN(C(=O)c4ccco4)CC3)c2-n2cccc2)cc1 the results were KB-V1 cytotox inactive, HT1080NT lethal 2%, TDP1 cell noCPT -20%, DT40 TDP1 CPT inconclusive, KB-3-1 tox inactive and HT1080 IDH1KD tx 12%.
`Clc1ccccc1-c1ccc2ncnc(NCc3cccnc3)c2c1` gave KB-V1 cytotox inactive, TDP1 cell noCPT inconclusive, DT40 TDP1 CPT inconclusive and KB-3-1 tox inactive.
